Measured values: PubChem BioAssay (NCATS)
Results filed as inconclusive are left out. Where a call stands in place of a potency, no number is given. Active and inactive are the calls of the source. The call rests on the fitted dose curve; in most records, active means well fitted cell-killing curve with a large enough effect; inconclusive means small, poorly fitted or top-dose-only effect, or effect the other way; inactive means no such curve, though single readings can be large or run the other way.

Experiment: Quantitative High-Throughput drug screen in 47 multiple myeloma cell lines against the NCATS MIPE library collection: MM1S_ATCC cell viability assay (AID 1918980); further: nearly all actives have a fitted effect of over 45% in size
Settings: MM1S myeloma viability, CellTiter-Glo ATP luminescence, 48 h; series mostly up to 45.8 µM
In short: (§1)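 500 cells/well per myeloma line exposed to pinned MIPE 4.0 compounds for 48 h at 37 °C, 5% CO2. Viability read as ATP by CellTiter-Glo luminescence, normalised to DMSO-only (100%) and media-only (0%) wells.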
Potency means the concentration at half of the fitted maximal effect.

Which Potency does the source give for `O=c1c(O)c(-c2ccc(O)c(O)c2)oc2cc(O)cc(O)c12` here?
The Potency was 26.4 µM (active).

Which Potency does the source give for `OCCN(CCO)c1nc(N2CCCCC2)c2nc(N(CCO)CCO)nc(N3CCCCC3)c2n1` here?
The Potency was 20.9 µM (active).

For `Nc1c2c(nc3ccccc13)CCCC2`, which Potency is on record?
The Potency was 11.8 µM (active).

For `NC12CC3CC(CC(C3)C1)C2`, which Potency is on record?
Its Potency is 1.18 µM (active).

Experiment: Quantitative High-Throughput drug screen in 47 multiple myeloma cell lines against the NCATS MIPE library collection: MM1R_ATCC cell viability assay (AID 1918981); further: nearly all actives have a fitted effect of over 35% in size
Settings: MM1R multiple myeloma cells, CellTiter-Glo viability, 48 h; series mostly up to 45.8 µM
In short: as §1

With `CN(C)c1nc(N(C)C)nc(N(C)C)n1` as the compound, how does the Potency read?
Its Potency is “inactive”.

Which Potency does the source give for `C[C@](N)(Cc1ccc(O)c(O)c1)C(=O)O` here?
Its Potency is 20.9 µM (active).

Which Potency does the source give for `NCCc1cnc[nH]1` here?
The Potency was 1.87 µM (active).

For `CC1COc2c(N3CCN(C)CC3)c(F)cc3c(=O)c(C(=O)O)cn1c23` (stereo not drawn), which Potency is on record?
Its Potency is “inactive”.

With `CN(CCOc1ccc(NS(C)(=O)=O)cc1)CCc1ccc(NS(C)(=O)=O)cc1` as the compound, how does the Potency read?
The Potency was “inactive”.

Which Potency does the source give for `Clc1ccc(C(c2ccccc2Cl)C(Cl)Cl)cc1` (stereo not drawn) here?
The Potency was 14.8 µM (active).

For `Fc1ccc([C@@H]2CCNC[C@H]2COc2ccc3c(c2)OCO3)cc1`, which Potency is on record?
Its Potency is 18.7 µM (active).

Which Potency does the source give for `Cn1ccc2cc3c(cc21)CCN3C(=O)Nc1cccnc1` here?
Its Potency is “inactive”.

For `CCCNCC(O)COc1ccccc1C(=O)CCc1ccccc1` (stereo not drawn), which Potency is on record?
The Potency was “inactive”.

With `CN1C2CCC1CC(OC(=O)C(CO)c1ccccc1)C2` (stereo not drawn) as the compound, how does the Potency read?
Its Potency is “inactive”.

Which Potency does the source give for `O=C(c1ccc(F)cc1)C1CCN(CCn2c(=O)[nH]c3ccccc3c2=O)CC1` here?
Its Potency is “inactive”.

Which Potency does the source give for `Cc1cc(C(C)(C)C)cc(C)c1CC1=NCCN1` here?
The Potency was “inactive”.

Which Potency does the source give for `COc1ccccc1OCCNCC(O)COc1cccc2[nH]c3ccccc3c12` (stereo not drawn) here?
The Potency was 26.4 µM (active).

Which Potency does the source give for `COc1ccccc1OCC(O)CN1CCN(CC(=O)Nc2c(C)cccc2C)CC1` (stereo not drawn) here?
The Potency was “inactive”.

With `CCN1CCCC1CNC(=O)c1cc(S(=O)(=O)CC)c(N)cc1OC` (stereo not drawn) as the compound, how does the Potency read?
The Potency was “inactive”.

For `Clc1ccc2nsnc2c1NC1=NCCN1`, which Potency is on record?
The Potency was “inactive”.

For `O=C(C1CCCCC1)N1CC(=O)N2CCc3ccccc3C2C1` (stereo not drawn), which Potency is on record?
The Potency was “inactive”.

Which Potency does the source give for `COc1ccc(C2CNC(=O)C2)cc1OC1CCCC1` (stereo not drawn) here?
The Potency was “inactive”.

For `O=C1N(c2ccccc2)c2ccccc2C1(Cc1ccncc1)Cc1ccncc1`, which Potency is on record?
Its Potency is 26.4 µM (active).

With `COc1cc2nc(N3CCN(C(=O)C4COc5ccccc5O4)CC3)nc(N)c2cc1OC` (stereo not drawn) as the compound, how does the Potency read?
Its Potency is 20.9 µM (active).

For `NC(CO)C(=O)NNCc1ccc(O)c(O)c1O` (stereo not drawn), which Potency is on record?
Its Potency is 11.8 µM (active).

With `CC(C)(C)C(=O)Oc1ccc(S(=O)(=O)Nc2ccccc2C(=O)NCC(=O)O)cc1` as the compound, how does the Potency read?
Its Potency is “inactive”.

Experiment: Quantitative High-Throughput drug screen in 47 multiple myeloma cell lines against the NCATS MIPE library collection: LP1_DSMZ cell viability assay (AID 1918982); further: nearly all actives have a fitted effect of over 35% in size
Settings: LP1 myeloma viability, CellTiter-Glo ATP luminescence, 48 h; series mostly up to 45.8 µM
In short: as §1

Which Potency does the source give for `CN(C)c1nc(N(C)C)nc(N(C)C)n1` here?
Its Potency is “inactive”.

For `CCOC(=O)C(C)(C)Oc1ccc(Cl)cc1`, which Potency is on record?
The Potency was “inactive”.

Which Potency does the source give for `CN1C(C(=O)Nc2ccccn2)=C(O)c2ccccc2S1(=O)=O` here?
Its Potency is “inactive”.

Which Potency does the source give for `CC1COc2c(N3CCN(C)CC3)c(F)cc3c(=O)c(C(=O)O)cn1c23` (stereo not drawn) here?
The Potency was “inactive”.

With `CN(CCOc1ccc(NS(C)(=O)=O)cc1)CCc1ccc(NS(C)(=O)=O)cc1` as the compound, how does the Potency read?
The Potency was “inactive”.

For `CN1C2CCC1CC(OC(=O)C(CO)c1ccccc1)C2` (stereo not drawn), which Potency is on record?
Its Potency is “inactive”.

With `O=C(c1ccc(F)cc1)C1CCN(CCn2c(=O)[nH]c3ccccc3c2=O)CC1` as the compound, how does the Potency read?
Its Potency is “inactive”.

With `CC(COc1ccccc1)N(CCCl)Cc1ccccc1` (stereo not drawn) as the compound, how does the Potency read?
The Potency was “inactive”.

For `Nc1c2c(nc3ccccc13)CCCC2`, which Potency is on record?
The Potency was “inactive”.

With `COc1ccccc1OCC(O)CN1CCN(CC(=O)Nc2c(C)cccc2C)CC1` (stereo not drawn) as the compound, how does the Potency read?
The Potency was “inactive”.

For `CCN1CCCC1CNC(=O)c1cc(S(=O)(=O)CC)c(N)cc1OC` (stereo not drawn), which Potency is on record?
The Potency was “inactive”.

With `C[C@H]1c2cccc(O)c2C(O)=C2C(=O)[C@]3(O)C(O)=C(C(N)=O)C(=O)[C@@H](N(C)C)[C@@H]3[C@@H](O)[C@@H]21` as the compound, how does the Potency read?
Its Potency is “inactive”.

For `NS(=O)(=O)c1cc2c(cc1Cl)NCNS2(=O)=O`, which Potency is on record?
Its Potency is “inactive”.

For `Clc1ccc2nsnc2c1NC1=NCCN1`, which Potency is on record?
Its Potency is “inactive”.

Which Potency does the source give for `O=C(C1CCCCC1)N1CC(=O)N2CCc3ccccc3C2C1` (stereo not drawn) here?
Its Potency is “inactive”.

Which Potency does the source give for `COc1ccc(C2CNC(=O)C2)cc1OC1CCCC1` (stereo not drawn) here?
Its Potency is “inactive”.

For `O=C1N(c2ccccc2)c2ccccc2C1(Cc1ccncc1)Cc1ccncc1`, which Potency is on record?
The Potency was “inactive”.

Which Potency does the source give for `COc1cc2c(c(OC)c1OC)-c1ccc(OC)c(=O)cc1[C@@H](NC(C)=O)CC2` here?
Its Potency is “inactive”.

Which Potency does the source give for `Cc1cnc(C(=O)NCCc2ccc(S(=O)(=O)NC(=O)NC3CCCCC3)cc2)cn1` here?
The Potency was 20.9 µM (active).

Which Potency does the source give for `COc1cc2nc(N3CCN(C(=O)C4COc5ccccc5O4)CC3)nc(N)c2cc1OC` (stereo not drawn) here?
The Potency was 11.8 µM (active).

Which Potency does the source give for `NC(CO)C(=O)NNCc1ccc(O)c(O)c1O` (stereo not drawn) here?
Its Potency is 20.9 µM (active).

Which Potency does the source give for `CC(C)(C)C(=O)Oc1ccc(S(=O)(=O)Nc2ccccc2C(=O)NCC(=O)O)cc1` here?
The Potency was “inactive”.

Experiment: Quantitative High-Throughput drug screen in 47 multiple myeloma cell lines against the NCATS MIPE library collection: KMS28PE_JCRB cell viability assay (AID 1918983); further: nearly all actives have a fitted effect of over 35% in size
Settings: KMS28PE multiple myeloma viability, CellTiter-Glo ATP, 48 h; series mostly up to 45.8 µM
In short: as §1

With `CN(C)c1nc(N(C)C)nc(N(C)C)n1` as the compound, how does the Potency read?
Its Potency is 23.5 µM (active).

For `CCOC(=O)C(C)(C)Oc1ccc(Cl)cc1`, which Potency is on record?
Its Potency is “inactive”.

For `CN1C(C(=O)Nc2ccccn2)=C(O)c2ccccc2S1(=O)=O`, which Potency is on record?
Its Potency is “inactive”.

Which Potency does the source give for `NCCc1cnc[nH]1` here?
Its Potency is “inactive”.

With `CC1COc2c(N3CCN(C)CC3)c(F)cc3c(=O)c(C(=O)O)cn1c23` (stereo not drawn) as the compound, how does the Potency read?
The Potency was “inactive”.

With `CN(CCOc1ccc(NS(C)(=O)=O)cc1)CCc1ccc(NS(C)(=O)=O)cc1` as the compound, how does the Potency read?
The Potency was “inactive”.

With `Clc1ccc(C(c2ccccc2Cl)C(Cl)Cl)cc1` (stereo not drawn) as the compound, how does the Potency read?
Its Potency is 23.5 µM (active).

Which Potency does the source give for `Fc1ccc([C@@H]2CCNC[C@H]2COc2ccc3c(c2)OCO3)cc1` here?
The Potency was 20.9 µM (active).

With `CCCNCC(O)COc1ccccc1C(=O)CCc1ccccc1` (stereo not drawn) as the compound, how does the Potency read?
The Potency was “inactive”.

With `CN1C2CCC1CC(OC(=O)C(CO)c1ccccc1)C2` (stereo not drawn) as the compound, how does the Potency read?
Its Potency is “inactive”.

Which Potency does the source give for `O=C(c1ccc(F)cc1)C1CCN(CCn2c(=O)[nH]c3ccccc3c2=O)CC1` here?
The Potency was “inactive”.

With `O=c1c(O)c(-c2ccc(O)c(O)c2)oc2cc(O)cc(O)c12` as the compound, how does the Potency read?
Its Potency is “inactive”.

With `Cc1cc(C(C)(C)C)cc(C)c1CC1=NCCN1` as the compound, how does the Potency read?
Its Potency is “inactive”.

For `OCCN(CCO)c1nc(N2CCCCC2)c2nc(N(CCO)CCO)nc(N3CCCCC3)c2n1`, which Potency is on record?
Its Potency is 20.9 µM (active).

Which Potency does the source give for `Nc1ccn([C@H]2CC[C@@H](CO)O2)c(=O)n1` here?
Its Potency is “inactive”.

For `Nc1c2c(nc3ccccc13)CCCC2`, which Potency is on record?
Its Potency is 14.8 µM (active).

For `CCN1CCCC1CNC(=O)c1cc(S(=O)(=O)CC)c(N)cc1OC` (stereo not drawn), which Potency is on record?
Its Potency is “inactive”.

For `NS(=O)(=O)c1cc2c(cc1Cl)NCNS2(=O)=O`, which Potency is on record?
The Potency was “inactive”.

Which Potency does the source give for `Clc1ccc2nsnc2c1NC1=NCCN1` here?
The Potency was “inactive”.

For `NC12CC3CC(CC(C3)C1)C2`, which Potency is on record?
Its Potency is “inactive”.

For `O=C(C1CCCCC1)N1CC(=O)N2CCc3ccccc3C2C1` (stereo not drawn), which Potency is on record?
Its Potency is “inactive”.

For `COc1ccc(C2CNC(=O)C2)cc1OC1CCCC1` (stereo not drawn), which Potency is on record?
The Potency was “inactive”.

For `O=C1N(c2ccccc2)c2ccccc2C1(Cc1ccncc1)Cc1ccncc1`, which Potency is on record?
Its Potency is “inactive”.

Which Potency does the source give for `COc1cc2nc(N3CCN(C(=O)C4COc5ccccc5O4)CC3)nc(N)c2cc1OC` (stereo not drawn) here?
The Potency was 23.5 µM (active).

For `CC(C)(C)C(=O)Oc1ccc(S(=O)(=O)Nc2ccccc2C(=O)NCC(=O)O)cc1`, which Potency is on record?
The Potency was “inactive”.
